# Data from PubChem BioAssay AID1981 (Southern Research Specialized Biocontainment Screening …, 2009).
# Hit rate of the full screen: of about 2,200 compounds, about 480 (22%) were called active. The rule behind the calls is not given here. The list is a sample of the results. Entries that show only a call come without a potency. Potency and affinity values are given separately.
# Assay: S. Typhimurium GFP fluorescence dose response in modified counterscreen for PhoP regulon inhibitor project (AID 1981)
# Settings: 4 h; series mostly up to 150 µM
row,Structure (SMILES),outcome
1,O=C(NCc1cccs1)[C@@H]1CSC2c3ccccc3C(=O)N21 (stereo partly drawn),inactive
2,CC(C(=O)NC1CCCc2ccccc21)N1CCN(Cc2ccc3c(c2)OCO3)CC1 (stereo not drawn),inactive
3,Cc1ccc(NC2CC(=O)N(Cc3ccccc3)C2=O)cc1 (stereo not drawn),inactive
4,NC(=O)C1(NC(=O)[C@@H]2CC3(CC(c4cccc(NC(=O)[C@@H]5CCC(=O)N5)c4)=NO3)CN2C(=O)Cc2ccc(Cl)cc2)CC1 (stereo partly drawn),inactive
5,Cc1ccc(C=Nc2ccccc2C(N)=O)s1,inactive
6,CC(=O)Nc1ccc(-c2nnc(SCc3c(C)cc(C)cc3C)n2C)cc1,inactive
7,O=C(NCc1cccs1)c1cccc(Nc2nc3ccc(Br)cc3[nH]2)c1,inactive
8,Nc1c(C(=O)NCCc2ccc(Cl)cc2)sc2ccc(S(=O)(=O)N3CCCCC3)cc12,inactive
9,CCCCCCCCNc1ncnc2ccccc12,inactive
10,Clc1ccc(OCCn2ccnc2)c(Br)c1,inactive
11,Cc1ccc(N2C(=O)CC(Nc3ccccc3)C2=O)cc1 (stereo not drawn),inactive
12,COC(=O)c1sccc1N/N=C(\C)c1ccc(F)c(Cl)c1,inactive
13,CCN(CC(=O)N1CCN(Cc2ccccc2)CC1)S(=O)(=O)c1ccc(F)cc1,inactive
14,O=C(Nn1c(O)c(C=C2N=c3ccccc3=N2)sc1=S)c1ccc(Cl)cc1,inactive
15,C=CCn1c(SCC(=O)Nc2nnc(CC)s2)nnc1-c1cccnc1,inactive
16,CN(c1ccccc1)S(=O)(=O)c1ccc(C(=O)Nc2nnc(-c3ccc(F)cc3)o2)cc1,inactive
17,Cc1ccc(C)c(NC(=O)C(Sc2nnc(-c3cccs3)o2)c2ccccc2)c1 (stereo not drawn),inactive
18,Cc1cc(-c2c(C)n([O-])c(C)c(C)[n+]2=O)ccc1F,inactive
19,COc1cc(C(=O)NC(=S)Nc2ccc3oc(=O)ccc3c2)cc(OC)c1OC,inactive
20,CC1(C)CC(=O)C2=C(C1)OC1=C(C(=O)CC(C)(C)C1)C2c1ccc(O)cc1O,inactive
21,Cc1cc(Nc2ccccc2F)n2ncnc2n1,inactive
22,C/C(=N\N=C(/N)SC1CC(=O)N(c2cccc(Cl)c2)C1=O)c1cccs1 (stereo not drawn),inactive
23,CCCCCCNCc1cccc(Br)c1,inactive

row,Structure (SMILES),outcome
1,Cc1ccccc1NC(=O)Nc1cccs1,inactive
2,O=C(c1cc(-c2cccs2)nc2ccccc12)N1CCN(c2ccccc2O)CC1,inactive
3,CCC1=NNc2cccc3c(OC)ccc1c23,inactive
4,O=C1Nc2ccccc2C12OCC1(CO2)COC2(OC1)C(=O)Nc1ccccc12 (stereo not drawn),inactive
5,Cc1ccc2nc(SCC(=O)NCc3ccco3)[nH]c2c1,inactive
6,Cc1ccc(C(C)C)c(OCC(=O)N2CCN(Cc3nc4cc([N+](=O)[O-])ccc4n3C)CC2)c1,inactive
7,Cc1cc(C)cc(-n2nc(C)cc2N)c1,inactive
8,CCCN1C(=O)SC(CC(=O)Nc2ccc(Br)cc2)C1=O (stereo not drawn),inactive
9,Cn1c(NCc2cccs2)nc2ccccc21,inactive
10,CC(C)[C@@H]1CC[C@@H](C)C[C@H]1OC(=O)C[n+]1cc(-c2ccc(Cl)cc2)n2c1CCCCC2,inactive
11,CC1CCC(C(C)C)C(OC(=O)Cn2c(-c3ccc(Cl)cc3)[n+](C)c3ccccc32)C1 (stereo not drawn),inactive
12,NC[C@@]12CCCC1C1CCC2C1 (stereo partly drawn),inactive
13,CN(C)S(=O)(=O)Oc1ccsc1C(=O)Nc1ccccc1Cl,inactive
14,COC(=O)c1cccc(NC(=O)CCCOc2ccccc2)c1,inactive
15,O=C(CSC1CC(=O)N(CCc2ccccc2)C1=O)Nc1cccc(Cl)c1 (stereo not drawn),inactive
16,Nc1ccc2nc(SCC(=O)Nc3ccc(N4CCOCC4)c(Cl)c3)sc2c1,inactive
17,Cc1cccc(NC(=O)CCC(=O)OCc2ccc(Br)cc2)c1,inactive
18,Cc1nc2ccccc2n1CC(=O)N/N=C\C=C\c1ccccc1,inactive
19,O=C(CCN1C(=O)c2ccccc2C1=O)Nc1ccc(-c2cn3ccsc3n2)cc1,inactive
20,CC(C)(C)n1ncc2c(=O)n(CC(=O)Nc3ccc4c(c3)OCO4)cnc21,inactive
21,O=C1NC(=Nc2ccccc2)/C(=C/c2ccco2)S1,inactive
22,COC(=O)c1ccc(CSc2nnnn2-c2ccccc2)o1,inactive
23,O=C1c2ccccc2C(=O)N1CCCc1nc(-c2ccccn2)no1,inactive

row,Structure (SMILES),outcome
1,O=C(/C=C/c1ccccc1)N/C(=C/c1ccccc1)C(=O)N1CCOCC1,inactive
2,C=CCOc1ccc(Br)cc1/C=N/O,inactive
3,CCCOc1ccc(Br)cc1CSC(=N)N,inactive
4,COC(=O)c1ccc(NC(=O)c2ccc(N(C)S(C)(=O)=O)cc2)cc1,inactive
5,CC1CCCCN1CCNS(=O)(=O)c1ccc2c(c1)oc(=O)n2C (stereo not drawn),inactive
6,O=C1NC2=C(CCc3ccccc32)C(c2ccc(Br)cc2)N1 (stereo not drawn),inactive
7,Cc1ccccc1NC(=O)c1ccc(-n2cncn2)nc1,inactive
8,CCc1nc2ccccc2c2nc3ccccc3n12,inactive
9,CCOC(=O)CC(=O)CSc1nc2c(c(C)c1C#N)CCC2,inactive
10,N/C(=N\c1nc2ccccc2o1)NC(=O)c1ccccc1F,inactive
11,CC(=O)Nc1cc(N=Cc2ccc(O)cc2O)c(Cl)cc1Cl,inactive
12,O=C(N/N=C/c1ccc(O)cc1O)/C(=C/c1ccccc1)CCO,inactive
13,Oc1ccc(/C=N/NC2=NCCCCC2)c(O)c1,inactive
14,CC1C(=O)NN=C1C(=O)N/N=C\c1ccc(O)cc1O (stereo not drawn),inactive
15,Oc1ccc(/C=N/n2cnn(Cc3ccccc3Cl)c2=S)c(O)c1,inactive
16,Cc1ccc2nc(SCCCCOc3ccccc3)[nH]c2c1,inactive
17,CCOC(=O)CN1C(=O)C(C)(C)Oc2ccc(C(=O)Nc3ccccc3OC)cc21,inactive
18,O=C(Nc1cc(C(F)(F)F)ccc1N1CCOCC1)c1ccc(Br)o1,inactive
19,COc1ccc(C)cc1NC(=O)C(Sc1nnc(-c2ccncc2)n1-c1ccc(Cl)cc1)c1ccccc1 (stereo not drawn),inactive
20,Cc1ccc(N=Cc2sc(O)c3ccccc23)cc1,inactive
21,O=C1CSC(=S)N1c1ccc(F)cc1,inactive
22,CC(=O)Nc1nc(-c2ccc(Cl)cc2)nc(C)c1C(C)=O,inactive
